Reference: ChEMBL document CHEMBL3988442, “University of Dundee, Small-Polar-MMV Screening Library” (2021)
The campaign covered roughly 38,000 compounds. About 1,200 (3.2%) showed an effect of 50% or more. The median lay at about -58%. Only a selection was taken, and strong results are over-represented in it overall.

test system: Plasmodium falciparum; assay: Calibr Malaria Delayed Death Assay SOP; type: functional, organism-based; set-up: scale not given: in the data most compounds retested in dose-response had high values; details: concentration 4.99e-06 (unit not given; other assays of the set use mol/L)

Compound | Percent Effect [%]
Cc1nn(C)c(C)c1CC(=O)N1CCCC1Cn1cccn1 (stereo unspecified) | -102.7
NC(=O)Nc1ccc(C(=O)NCCn2cccc2)cc1 | -116.7
CC/N=c1\nc(NCC)nc2n1C(O)(Nc1cc(Cl)ccc1Cl)CS2 (stereo unspecified) | -3.589
CN(C)CCn1ccnc1C1CCCN(c2cc(N)ncn2)C1 (stereo unspecified) | -56.5
NCC(CO)Cc1ccc(C(F)(F)F)cc1 (stereo unspecified) | -43.7
COc1ccc(CN2CC[C@@H](O)[C@@H]2Cc2ccccc2)cc1.O=C(O)C(F)(F)F | 80.27
CC1CN(Cc2ccccc2)CCCN1CCCS(C)(=O)=O (stereo unspecified) | 50.52
Cc1cc(C)nc(N2CCCC(c3nccn3CCCN(C)C)C2)c1 (stereo unspecified) | 50.47
CN1CCN(S(=O)(=O)c2cccnc2)c2cnccc21 | -116.1
COc1ccc(OCCN(C)C(=O)c2ccc(OC)cc2O)cc1 | -28.6
O=C(O)C(F)(F)F.O=C(O)C(F)(F)F.O=C(O)C(F)(F)F.c1ccc(CN2C[C@@H]3COC[C@]3(COCc3ccncc3)C2)nc1 | -55.25
COc1ccccc1CN1C[C@@H]2COC[C@]2(COCc2ccncc2)C1.O=C(O)C(F)(F)F.O=C(O)C(F)(F)F | 53.03
COCCNC(=O)c1cccnc1Oc1ccc(Cl)cc1 | -11.3
c1ccc2c(c1)cnn2CCCNC1CCOC2(CCOCC2)C1 (stereo unspecified) | 68.4
CCn1cc(CN2CCCN(C(=O)CCN3CCCC3=O)CC2)cn1 | -110.7
COc1cc2nc(NCc3scnc3C)nc(N)c2cc1OC | 89.32
Cc1ncsc1CNCC(C)c1nc2ccccc2o1 (stereo unspecified) | -88.91
CN(C)c1nc2sc(C(=O)N3CCNC(=O)CC3)cc2s1 | -35.45
Cc1noc(C)c1CSCc1csc(CS(C)(=O)=O)n1 | -34.91
OC1(CN2CCCCC2)CCN(Cc2c[nH]c(CC3CCCC3)n2)C1 (stereo unspecified) | 52.98
O=C(NCc1ccc(Cl)cc1Cl)NCC1(O)CCSC1 (stereo unspecified) | 0.496
Cc1ccccc1CN1CCC(NCC2CNc3ccnn3C2)CC1 (stereo unspecified) | 66.35
COc1cc(CN2CCCCCC2c2cccs2)cc(OC)c1O (stereo unspecified) | -97.62

Compound | Percent Effect [%]
c1ccc(C2(NCC3CNc4ccnn4C3)CCC2)cc1 (stereo unspecified) | 13.04
Cc1ccoc1-c1nnc(CN2CCn3c(nnc3C(C)C)C2)o1 | -39.14
Cc1c[nH]c(C(=O)N2CCCC2c2ccc(C(=O)N3CCSCC3)s2)n1 (stereo unspecified) | -168.9
COc1cc(C(C)NCc2scnc2C)ccc1SC(F)F (stereo unspecified) | 16.99
CC(C)C(=O)N1CCN(Cc2cnn(C)c2)CC2(CC(=O)N(C)C2)C1.O=C(O)C(F)(F)F (stereo unspecified) | -69.27
O=C(C1CCC1)N1CCC(C2CCN(Cc3ccc(Cl)cc3)C2)CC1 (stereo unspecified) | 64.14
Cc1ccccc1C(C(=O)NCCn1cccc1)N(C)C (stereo unspecified) | 36.37
O=C(CC1CC1)N1CCO[C@H]2[C@H](OCCCn3cccn3)CC[C@@H]21.O=C(O)C(F)(F)F | -14.73
Cn1cc(CN2CC[C@H](O)[C@@H]2Cc2ccccc2)cn1.O=C(O)C(F)(F)F | 22.75
CC(C)CC(C)NC1CCN(c2cccc(-c3cscn3)c2)CC1 (stereo unspecified) | 51.64
CCCN(CCc1ccccc1)C(=O)c1ccccc1NCC(=O)O | -32.98
O=C(O)Cn1ccc(=O)c2cc(Cl)ccc21 | -122.9
CN1CCN(C2COC3(CCN(Cc4ccsc4)CC3)C2)CC1.O=C(O)C(F)(F)F.O=C(O)C(F)(F)F (stereo unspecified) | -16.23
CC1(C(=O)NCCN2CCCCC2)CCCN1C(=O)c1ccccc1 (stereo unspecified) | -16.7
Cc1nccn1CCCC(=O)N1CCC2(CCC(=O)N(C(C)C)C2)CC1 | -32.26
COc1cccc(CN2CCCCCC2c2sccc2C)c1O (stereo unspecified) | -12.07
Cc1ccc(CN(Cc2[nH]cnc2C)C2CC(C)(C)NC(C)(C)C2)o1.O=C(O)CC(O)(CC(=O)O)C(=O)O | -80.85
O=C(C1CCCC1)N1CCC(C2CCN(Cc3ccc(Cl)cc3)C2)CC1 (stereo unspecified) | 62.77
COc1ccc(-c2noc(CN3CC(n4cc(C)cn4)C3)n2)cc1 | -35.96
COc1cc(N2C[C@@H]3COC[C@]3(COCc3ccccn3)C2)ncn1.O=C(O)C(F)(F)F.O=C(O)C(F)(F)F | -135.9
NC1CCCc2nc(-c3ccccc3)ncc21 (stereo unspecified) | -87.16
Cn1cc(CN2CC[C@@H](O)[C@@H]2Cc2ccccc2)cn1 | -45.02
CCSc1cc(C(=O)NC2CCN(C(=O)c3ccncc3)CC2)ccn1 | -119

Compound | Percent Effect [%]
COc1c(CNCc2ccccc2Cn2cccn2)c(C)nn1C | 54.96
O=C(O)C(F)(F)F.O=C(O)C(F)(F)F.O[C@@H]1CCN(CC2CCOC2)[C@H]1Cc1cccnc1 (stereo partly specified) | -68.9
Cc1cc2n(n1)CC(CNC1CCN(Cc3ccccc3C)CC1)CN2 (stereo unspecified) | 70.36
CC(=O)Nc1nc(C2CCN(C(=O)c3cncs3)CC2)cs1 | 38.41
Fc1cc(Cl)cnc1N1CCCC(c2nccn2CC2CC2)C1 (stereo unspecified) | 3.7
c1cnc(N2CCCC(c3cncc(-n4ccnc4)n3)C2)nc1 (stereo unspecified) | -26.3
COc1ccc(NC(=O)C(c2cccc(F)c2)N2CCOCC2)cc1 (stereo unspecified) | -6.296
CN1CC(=O)N(c2ccccc2)CC12CCN(C(=O)c1cnccn1)C2.O=C(O)C(F)(F)F (stereo unspecified) | -66.28
COc1ccc(C(N)=O)cc1NCc1ncc(-c2cccs2)o1 | -57.49
CN(CC1COCCO1)c1ncnc2cc(F)ccc12 (stereo unspecified) | -82.12
CNS(=O)(=O)CC(=O)NC(C)Cc1ccccc1Br (stereo unspecified) | -190.6
Cc1ccc(N2CC[C@H]3C[C@H](C(=O)NCc4ccco4)O[C@H]3C2)nn1.O=C(O)C(F)(F)F | -18.7
O=C(CSc1nnc2n1N=CN(c1ccccc1)C2)c1ccccc1 | -130.4
C[C@@H]1CN(Cc2c[nH]c(CC3CCCC3)n2)CC[C@]1(C)O | -135.8
CCC(N)C(=O)N1CCC(OCc2ccc(Cl)c(Cl)c2)CC1.Cl (stereo unspecified) | 65.86
CCOc1ccc(NC(C)C(=O)Nc2cc(C)no2)cc1 (stereo unspecified) | -61.09
COC[C@]1(O)CCN(Cc2c[nH]c(CC3CCCC3)n2)CC1(C)C | 15.86
CC(C)n1cc(-c2nc3cc(S(=O)(=O)N4CCCC4)ccc3n2C)cn1 | -92.66
COc1ccc(-c2ccccc2CCN)c(OC)c1OC | 81.6
CC(C(=O)NCc1cn2cc(Br)ccc2n1)S(C)(=O)=O (stereo unspecified) | -87.47
CN1CCCN(S(=O)(=O)c2cnn(C)c2)c2cc(Cl)ccc21 | -19.46
CN(Cc1cccnc1)C1CC2(CCN(C(=O)c3ccnnc3)CC2)C1 | -29.79
Cc1cc2n(n1)CC(CNC1CCN(CCc3ccccc3)CC1)CN2 (stereo unspecified) | 67.68

Compound | Percent Effect [%]
CCOCCN1CCN(C(C)C(=O)Nc2ccnn2C(C)C)CC1 (stereo unspecified) | -116
COC(=O)c1cccn1C1CCN(C(=O)c2ccc(C)cc2O)CC1 | -37.36
Cc1ccc(CN(Cc2ccncc2)C2CCN(C)CC2)s1 | 33.34
COc1ccc(CCN)cc1-c1ccc(C(N)=O)cc1 | 6.686
Cc1ccc(CNCc2nccn2C)c(OC(C)(C)C)c1 | 8.3
Cc1cc2n(n1)CC(CNC1CCN(Cc3ccncc3)CC1)CN2 (stereo unspecified) | -3.89
Cc1ccc(C)c(Oc2cc(-n3nc(C)c(C#N)c3N)nc(C)n2)c1 | -175
CCOC(=O)Cc1csc(NC(=O)c2cc(=O)c(OC)c[nH]2)n1 | -55.6
CC(=O)Nc1cccc(-c2ccccc2CCN)c1 | -111.2
O=C1NCCN1C1CCN(c2ccnc(-c3ccccc3)n2)CC1 | -68.77
CSCC(=O)N(C)Cc1ccccc1 | -13.25
CCn1ccc(-c2cc(C(=O)O)n3nc(C)c(Cl)c3n2)n1 | -42.05
CC(=O)N(C)c1nc(Cn2nnnc2C(C)C)cs1 | -150.3
CC1(C)CC(N(Cc2cccnc2)Cc2cccnc2)CC(C)(C)N1.O=C(O)CC(O)(CC(=O)O)C(=O)O | -10.22
CC(C)Nc1cc(N2CCC(n3cc(CCO)nn3)CC2)ncn1 | -78.28
N#Cc1nc(COc2ccc3c(c2)OCO3)oc1NC1CC1 | -68.74
Fc1cnc(N2CCN3C[C@H](Oc4cccnc4)C[C@H]3C2)nc1.O=C(O)C(F)(F)F.O=C(O)C(F)(F)F.O=C(O)C(F)(F)F | -67.51
CCOC(=O)COc1nc(CC(C)C)c2c(c1C#N)CCC2 | -73.52
COc1nccc(N2CC[C@H](N3CCOCC3)[C@H](CCCO)C2)c1C#N | -24.24
CN(C)C(=O)CCc1cncc(C2CCCN2Cc2ccccn2)n1 (stereo unspecified) | -28.93
Fc1ccccc1C1(CNC2CCOC3(CCOCC3)C2)CCCC1 (stereo unspecified) | 75.67
c1cc(-c2cscn2)cc(N2CCC(NCCc3cccs3)CC2)c1 | 23.18
Cc1nonc1CN(C)Cc1nc(-c2cccc(F)c2F)oc1C | -82.79

Compound | Percent Effect [%]
Cc1nn(C)c(C)c1S(=O)(=O)NCC1(C(N)=O)CCOCC1 | -35.42
CCC[C@@H]1CN(C(=O)c2cc(-c3cccs3)n(C)n2)C[C@H]1N(C)C | -67.73
Cc1noc(C2CCC3(CCN(C(=O)c4ccncn4)CC3)O2)n1 (stereo unspecified) | -45.98
COc1cc2nc(NCc3ccc(C)nc3)nc(N)c2cc1OC | 90.21
COc1ccccc1CC(C)CC(=O)O (stereo unspecified) | -155.2
CCNC(=O)[C@@H]1C[C@@H](NC(=O)c2cnc[nH]c2=O)CN1Cc1ccsc1 | -128.1
Cc1cc(CN(C)C(=O)C(c2ccccc2)N2CCSCC2)no1 (stereo unspecified) | -62.62
Cc1cc(-c2cc(S(=O)(=O)N3C[C@H](C4CC4)[C@@H](N)C3)c(C)s2)[nH]n1 | 61.47
Cc1ccccc1CC(=O)N1C[C@@H]2COC[C@]2(CN(C)C)C1.O=C(O)C(F)(F)F | -70.43
COc1nccc(N2CC[C@@H](N3CCC(O)CC3)[C@H](O)C2)c1C#N | -80.42
CN1CCN(S(=O)(=O)c2ccc(Cl)c(Cl)c2)c2cnccc21 | 89.32
COc1ccc(CCN)cc1-c1ccc(S(C)(=O)=O)cc1 | 18.27
Cc1cc(C(C)(O)CNC(=O)CCn2ccnc2C(C)C)c(C)o1 (stereo unspecified) | -18.43
Cc1ccc(C(C(=O)N2CCC(Cc3noc(C)n3)CC2)N(C)C)cc1 (stereo unspecified) | 25.87
COc1ccc(-c2ncccc2C(=O)N2C[C@H]3CC[C@@H]2C3)cn1 | -112.3
COc1cccc(Cn2cc(N3C(=O)[C@H]4CCCC[C@H]4C3=O)cn2)c1 | -60.69
Cc1noc(C(C)C)c1C(=O)N1CCOCC1CC(=O)c1ccco1 (stereo unspecified) | -42.91
COc1nccc(N2CC[C@@H](N3CCCCCC3)[C@H](O)C2)c1C#N | 51.1
CN(Cc1cccnc1)CC1CC12CCN(Cc1nccs1)CC2 (stereo unspecified) | -24.57
